Source: PubChem BioAssay (Tox21)
Inconclusive results are not listed. Calls of active or inactive are those of the source. Unless noted, calls follow the shape of the dose curve; as a rule, active = well fitted curve in the direction sought with a large enough effect in the repeat runs; inconclusive = weak or mixed curves; inactive = no such curve, though single readings can be large; an effect the other way counts as inactive or inconclusive.

Key:
[1] = biological target: Estrogen receptor beta (Homo sapiens) (UniProt Q92731); assay: qHTS assay to identify small molecule agonists of the estrogen receptor beta (ER-beta) signaling pathway (AID 1259377; active = well fitted activation curve with a large enough effect in the signal ratio in the repeat runs, not every such curve was filed as active; the % refers to the signal ratio)
Sequence of Estrogen receptor beta (Homo sapiens) (Q92731 whole entry, looked up): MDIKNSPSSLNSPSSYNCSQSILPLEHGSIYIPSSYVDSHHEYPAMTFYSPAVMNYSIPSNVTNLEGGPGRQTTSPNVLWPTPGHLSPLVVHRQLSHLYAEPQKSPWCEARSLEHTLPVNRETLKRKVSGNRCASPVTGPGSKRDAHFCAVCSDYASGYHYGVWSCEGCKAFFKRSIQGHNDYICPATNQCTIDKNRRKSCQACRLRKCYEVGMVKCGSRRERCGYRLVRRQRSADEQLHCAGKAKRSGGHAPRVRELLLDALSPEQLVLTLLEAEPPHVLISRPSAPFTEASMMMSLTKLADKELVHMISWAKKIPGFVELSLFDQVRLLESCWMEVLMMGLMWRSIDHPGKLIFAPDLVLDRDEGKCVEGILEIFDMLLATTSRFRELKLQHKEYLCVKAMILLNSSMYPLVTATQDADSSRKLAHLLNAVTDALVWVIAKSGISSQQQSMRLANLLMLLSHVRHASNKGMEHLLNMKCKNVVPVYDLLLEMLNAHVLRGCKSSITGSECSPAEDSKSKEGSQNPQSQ
Procedure, shortened: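 Beta-lactamase reporter readout: fluorescence of LiveBLAzer B/G FRET substrate after 2 h at room temperature, following 16 h compound treatment of ER-beta-UAS-bla HEK293T cells at 37C in 2% charcoal-stripped FBS medium.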

[2] = biological target: Estrogen receptor beta (Homo sapiens) (UniProt Q92731); assay: qHTS assay to identify small molecule antagonists of the estrogen receptor beta (ER-beta) signaling pathway (AID 1259378; active = well fitted inhibition curve with a large enough effect in the signal ratio in the repeat runs, not every such curve was filed as active; the % refers to the signal ratio)
Procedure, shortened: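 ER-beta-UAS-bla HEK293T (GripTite) cells in 2% charcoal-stripped FBS medium were preincubated 6 hr at 37C, dosed with compound, then stimulated with 1 nM E2 (final) for 16 hr; beta-lactamase reporter read by B/G FRET fluorescence after 2 hr substrate loading.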

[3] = qHTS assay to identify small molecule agonists of the androgen receptor (AR) signaling pathway in the presence of an antagonist - cell viability counter screen (AID 1259379);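 also: MDA-kb2 human breast cancer cells carrying an MMTV luciferase reporter; series mostly up to about 92 µM; nearly all actives have a fitted effect of over 25% in size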
Procedure, shortened: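 Nilutamide-containing (3.0uM final) MDA-kb2 cultures, 3,000 cells/well, were treated with compounds across 15 concentrations. After 16 hr at 37C with no CO2, cell viability was determined by CellTiter-Fluor fluorescence in the luciferase assay wells.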

[4] = qHTS assay to identify small molecule agonists of the estrogen receptor beta (ER-beta) signaling pathway - cell viability counter screen (AID 1259380); also: nearly all actives have a fitted effect of over 30% in size
Procedure, shortened: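 Steps: plate ER-beta-UAS-bla HEK293T cells, rest 6 hr; add compounds in DMSO; incubate 16 hr at 37C, 5% CO2; add FRET substrate 2 hr; add CellTiter-Glo, wait 30 min at room temperature; read luminescence.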

[5] = qHTS assay to identify small molecule antagonists of the estrogen receptor beta (ER-beta) signaling pathway - cell viability counter screen (AID 1259382); also: series mostly up to about 92 µM; nearly all actives have a fitted effect of over 55% in size
Procedure, shortened: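 Viability is scored by CellTiter-Glo luminescence (30 min, room temperature) in ER-beta-UAS-bla HEK293T wells already read for reporter fluorescence. Compound exposure lasts 16 hr at 37C alongside 1nM 17-beta-estradiol in charcoal-stripped serum medium.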

[6] = biological target: Estrogen receptor (Homo sapiens) (UniProt P03372); assay: qHTS assay to identify small molecule agonists of the estrogen receptor alpha (ER-alpha) signaling pathway in the presence of an antagonist (AID 1259383; calls by dose curve; also: top concentration of the series differs between compounds; nearly all actives have a fitted effect of over 15% in size)
Sequence of Estrogen receptor (Homo sapiens) (P03372 whole entry, looked up): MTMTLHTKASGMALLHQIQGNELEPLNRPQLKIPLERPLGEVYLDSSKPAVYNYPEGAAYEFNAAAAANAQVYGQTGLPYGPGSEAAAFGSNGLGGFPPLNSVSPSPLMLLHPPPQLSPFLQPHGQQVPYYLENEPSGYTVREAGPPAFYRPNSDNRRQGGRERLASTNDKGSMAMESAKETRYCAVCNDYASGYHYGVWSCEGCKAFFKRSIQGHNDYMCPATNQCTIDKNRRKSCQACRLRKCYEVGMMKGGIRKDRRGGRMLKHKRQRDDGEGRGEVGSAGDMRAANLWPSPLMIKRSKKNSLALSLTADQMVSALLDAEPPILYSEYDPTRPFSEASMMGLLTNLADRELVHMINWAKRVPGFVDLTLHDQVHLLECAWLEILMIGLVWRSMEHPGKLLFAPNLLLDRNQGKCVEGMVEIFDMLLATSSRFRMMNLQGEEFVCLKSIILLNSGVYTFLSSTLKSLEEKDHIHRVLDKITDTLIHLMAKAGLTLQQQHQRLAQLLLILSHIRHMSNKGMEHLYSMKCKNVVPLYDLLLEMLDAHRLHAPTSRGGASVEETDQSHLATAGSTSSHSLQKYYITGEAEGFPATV
Procedure, shortened: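 Readout was ERE-driven luciferase luminescence in VM7Luc4E2 cells, which express full-length ER-alpha endogenously. Compounds were tested at 15 concentrations for 22hr alongside 10.0nM ICI-182,780 (final concentration).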

[7] = qHTS assay to identify small molecule agonists or antagonists of the thyroid stimulating hormone receptor (TSHR) signaling pathway - wild type cell line counter screen (AID 1259384; calls by dose curve)
Procedure, shortened: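 Wild-type HEK293 cells were plated 18 h at 37 C/5% CO2, pin-dosed with compound plus Ro20-1724 medium, held 30 min at room temperature, then given cAMP-d2 and anti-cAMP-cryptate; fluorescence was read after 1 h. Fifteen concentrations, triplicate.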

[8] = biological target: Thyrotropin receptor (Homo sapiens) (UniProt P16473); assay: qHTS assay to identify small molecule antagonists of the thyroid stimulating hormone receptor (TSHR) signaling pathway (AID 1259385; calls by dose curve; also: nearly all actives have a fitted effect of over 20% in size)
Sequence of Thyrotropin receptor (Homo sapiens) (P16473 whole entry, looked up): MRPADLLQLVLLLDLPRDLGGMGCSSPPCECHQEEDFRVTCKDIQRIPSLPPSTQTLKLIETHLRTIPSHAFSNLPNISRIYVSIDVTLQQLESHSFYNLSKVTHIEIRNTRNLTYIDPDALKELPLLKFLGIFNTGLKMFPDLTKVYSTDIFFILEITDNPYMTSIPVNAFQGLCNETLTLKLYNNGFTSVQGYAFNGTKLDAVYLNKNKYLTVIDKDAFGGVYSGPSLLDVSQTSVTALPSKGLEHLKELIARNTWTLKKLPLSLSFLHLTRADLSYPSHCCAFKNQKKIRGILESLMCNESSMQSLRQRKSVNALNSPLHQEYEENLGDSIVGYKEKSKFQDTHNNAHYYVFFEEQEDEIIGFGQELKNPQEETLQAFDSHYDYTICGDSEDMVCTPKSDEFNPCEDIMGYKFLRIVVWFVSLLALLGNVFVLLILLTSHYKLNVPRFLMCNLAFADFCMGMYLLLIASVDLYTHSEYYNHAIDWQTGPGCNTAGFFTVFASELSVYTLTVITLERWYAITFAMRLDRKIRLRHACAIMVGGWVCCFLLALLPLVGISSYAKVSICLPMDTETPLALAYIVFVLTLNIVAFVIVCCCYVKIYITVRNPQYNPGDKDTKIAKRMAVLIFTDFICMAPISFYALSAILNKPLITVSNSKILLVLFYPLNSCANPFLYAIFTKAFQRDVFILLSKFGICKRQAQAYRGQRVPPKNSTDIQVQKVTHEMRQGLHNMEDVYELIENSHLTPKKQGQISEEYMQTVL
Procedure, shortened: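 TSHR-HEK293 cells were plated and held 18 h at 37C/5% CO2, then given compound plus Ro20-1724 and stimulated with TSH at 1.5 ng/mL final. After 30 min at room temperature, cAMP was detected with cAMP-d2/anti-cAMP-cryptate (1 h) by fluorescence.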

[9] = qHTS assay to identify small molecule agonists of the estrogen receptor alpha (ER-alpha) signaling pathway in the presence of an antagonist - cell viability counter screen (AID 1259386);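 also: series mostly up to about 92 µM; cells exposed to compounds for 22 h at 37 °C before the viability read; nearly all actives have a fitted effect of over 30% in size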
Procedure, shortened: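 In this counter screen, compound effects on VM7Luc4E2 viability were tested in the presence of the antagonist ICI-182,780 at 10.0nM final. Compounds were dosed at 15 concentrations, exposure lasted 22hr, and the CellTiter-Fluor signal was read.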

[10] = biological target: Progesterone receptor (Homo sapiens) (UniProt P06401); assay: qHTS assay to identify small molecule agonists of the progesterone receptor (PR) signaling pathway (AID 1346784; calls by dose curve; also: nearly all actives have a fitted effect of over 30% in size)
Sequence of Progesterone receptor (Homo sapiens) (P06401 whole entry, looked up): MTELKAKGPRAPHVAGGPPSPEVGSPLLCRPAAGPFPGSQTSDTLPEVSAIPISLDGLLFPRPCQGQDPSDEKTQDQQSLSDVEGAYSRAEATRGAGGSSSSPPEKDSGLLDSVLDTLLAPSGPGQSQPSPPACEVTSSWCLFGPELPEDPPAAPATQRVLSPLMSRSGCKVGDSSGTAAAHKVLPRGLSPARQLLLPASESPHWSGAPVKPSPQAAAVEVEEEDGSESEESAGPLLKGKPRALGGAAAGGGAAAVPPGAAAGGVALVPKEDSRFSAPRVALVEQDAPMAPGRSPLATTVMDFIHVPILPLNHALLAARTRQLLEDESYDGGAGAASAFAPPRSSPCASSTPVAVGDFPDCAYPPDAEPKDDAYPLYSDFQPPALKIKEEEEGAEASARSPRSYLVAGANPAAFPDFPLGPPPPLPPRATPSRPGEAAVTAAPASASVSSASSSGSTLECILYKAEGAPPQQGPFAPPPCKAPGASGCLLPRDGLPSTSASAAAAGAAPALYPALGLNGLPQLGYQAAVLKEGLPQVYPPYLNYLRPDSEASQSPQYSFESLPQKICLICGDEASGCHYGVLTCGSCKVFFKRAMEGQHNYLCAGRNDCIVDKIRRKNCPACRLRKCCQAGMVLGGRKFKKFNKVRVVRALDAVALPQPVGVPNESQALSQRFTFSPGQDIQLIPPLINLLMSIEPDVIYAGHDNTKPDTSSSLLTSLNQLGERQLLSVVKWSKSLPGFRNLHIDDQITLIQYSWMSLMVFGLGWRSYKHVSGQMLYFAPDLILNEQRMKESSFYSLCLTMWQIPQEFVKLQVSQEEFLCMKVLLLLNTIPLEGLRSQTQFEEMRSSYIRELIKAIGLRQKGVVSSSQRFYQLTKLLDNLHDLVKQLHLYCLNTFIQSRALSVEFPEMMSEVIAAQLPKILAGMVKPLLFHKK
Procedure, shortened: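 HEK 293T PR-UAS-bla reporter cells, 2% charcoal-stripped FBS; 6 hr settle at 37C/5% CO2, compound (DMSO) 16 hr, LiveBLAzer B/G FRET substrate 2 hr RT, fluorescence intensity read.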

[11] = biological target: Progesterone receptor (Homo sapiens) (UniProt P06401); assay: qHTS assay to identify small molecule antagonists of the progesterone receptor (PR) signaling pathway (AID 1346795; active = well fitted inhibition curve with a large enough effect in the signal ratio in the repeat runs, not every such curve was filed as active; the % refers to the signal ratio)
Procedure, shortened: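 Beta-lactamase reporter, HEK293T PR-UAS-bla line; 2% charcoal-stripped FBS; 6 hr pre-incubation, 37C/5% CO2. Compound + R5020 1 nM final, 16 hr. LiveBLAzer B/G FRET substrate, 2 hr RT; fluorescence intensity read.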

[12] = qHTS assay to identify small molecule antagonists of the progesterone receptor (PR) signaling pathway - cell viability counter screen (AID 1346798); also: series mostly up to about 92 µM; nearly all actives have a fitted effect of over 50% in size
Procedure, shortened: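 Luminescence readout (CellTiter-Glo, 30 min, RT) of viability in PR-UAS-bla HEK293T cells exposed to compound and R5020 agonist for 16 hr at 37C, 5% CO2; run in the same wells as the beta-lactamase reporter read.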

[13] = qHTS assay to identify small molecule agonists of the progesterone receptor (PR) signaling pathway - cell viability counter screen (AID 1346799; calls by dose curve; also: nearly all actives have a fitted effect of over 45% in size)
Procedure, shortened: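 HEK293T PR-UAS-bla, 3,000 cells/well, 2% charcoal-stripped FBS; 6 h settle, compound 16 h at 37C/5% CO2; LiveBLAzer 2 h RT, then CellTiter-Glo 30 min RT, luminescence read.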

[14] = qHTS assay to identify small molecule antagonists of the TGF-beta/Smad signaling pathway - cell viability counter screen (AID 1346824); also: nearly all actives have a fitted effect of over 50% in size
Procedure, shortened: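 SBE-bla HEK 293T cells were plated overnight at 37 C, then given compounds in DMSO plus TGF-beta1 (added as 0.25 ng/mL solution) for 5 hr. After the bla read, CellTiter-Glo was added to the same wells and luminescence read after 30 min at room temperature.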

[15] = qHTS assay to identify small molecule agonists of the TGF-beta/Smad signaling pathway - cell viability counter screen (AID 1346829); also: top concentration of the series differs between compounds; nearly all actives have a fitted effect of over 45% in size
Procedure, shortened: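 CellTiter-Glo luminescence readout; SBE-bla HEK 293T cells, overnight plating, compound 5 hr at 37 C/5% CO2, then bla substrate 2 hr RT, then CellTiter-Glo 30 min RT.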

[16] = qHTS assay to identify small molecule agonists of the TGF-beta/Smad signaling pathway (AID 1346859; active = well fitted activation curve with a large enough effect in the signal ratio in the repeat runs, not every such curve was filed as active; the % refers to the signal ratio; also: series mostly up to about 77 µM)
Procedure, shortened: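 Read-out: fluorescence at 460 and 530 nm (405 nm excitation) after a 2 hr room-temperature incubation with beta-lactamase FRET substrate. SBE-bla HEK 293T cells had been treated with test compounds for 5 hr at 37 C.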

[17] = Human pregnane X receptor (PXR) small molecule agonists, qHTS cell viability counter screen (AID 1346977); also: nearly all actives have a fitted effect of over 50% in size
Procedure, shortened: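 Fluorescence read-out (CellTiter-Fluor) of viability in PXR-Luc HepG2 cells, multiplexed with the luciferase agonist read. Compounds in DMSO added after 5hr plating; 24hr total exposure at 37C, 5% CO2.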

[18] = biological target: Thyrotropin-releasing hormone receptor (Homo sapiens) (UniProt P34981); assay: qHTS assay to identify small molecule antagonists of the thyrotropin-releasing hormone receptor (TRHR) signaling pathway (AID 1346877; active = well fitted inhibition curve with a large enough effect in the repeat runs, not every such curve was filed as active; also: series mostly up to about 51 µM)
Sequence of Thyrotropin-releasing hormone receptor (Homo sapiens) (P34981 whole entry, looked up): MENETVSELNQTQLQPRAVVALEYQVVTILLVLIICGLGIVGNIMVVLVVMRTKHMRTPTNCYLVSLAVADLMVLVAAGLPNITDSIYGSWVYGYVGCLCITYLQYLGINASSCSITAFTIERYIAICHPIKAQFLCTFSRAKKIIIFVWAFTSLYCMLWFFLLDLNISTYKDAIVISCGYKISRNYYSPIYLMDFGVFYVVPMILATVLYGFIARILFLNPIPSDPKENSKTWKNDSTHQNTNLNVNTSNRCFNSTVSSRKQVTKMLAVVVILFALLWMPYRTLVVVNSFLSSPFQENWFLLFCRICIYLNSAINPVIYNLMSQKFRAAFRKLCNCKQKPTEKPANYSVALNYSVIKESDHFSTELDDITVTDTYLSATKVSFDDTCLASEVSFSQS
Procedure, shortened: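 Kinetic fluorescence (3 min, 1 s resolution) following stimulation with TRH at 1 nM final; HEK293 cells bearing human TRHR; 5 min compound preincubation at RT; concentration-response over 15 points, triplicates.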

[19] = biological target: Thyrotropin-releasing hormone receptor (Homo sapiens) (UniProt P34981); assay: qHTS assay to identify small molecule agonists of the thyrotropin-releasing hormone receptor (TRHR) signaling pathway (AID 1346891; calls by dose curve;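 also: HEK293 cells expressing TRHR with calcium dye readout; series mostly up to about 58 µM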)
Procedure, shortened: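 HEK293/TRHR cells, 1500 per well, 18 h 37 °C; Ca dye 2 h 37 °C; pin-tool compound addition (agonist mode); kinetic fluorescence 3 min, 1 s reads; 15 concentrations, triplicate.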

[20] = biological target: Androgen receptor (Homo sapiens) (UniProt P10275); assay: qHTS assay to identify small molecule agonists of the androgen receptor (AR) signaling pathway in the presence of an antagonist (AID 1259381; calls by dose curve; also: nearly all actives have a fitted effect of over 15% in size)
Sequence of Androgen receptor (Homo sapiens) (P10275 whole entry, looked up): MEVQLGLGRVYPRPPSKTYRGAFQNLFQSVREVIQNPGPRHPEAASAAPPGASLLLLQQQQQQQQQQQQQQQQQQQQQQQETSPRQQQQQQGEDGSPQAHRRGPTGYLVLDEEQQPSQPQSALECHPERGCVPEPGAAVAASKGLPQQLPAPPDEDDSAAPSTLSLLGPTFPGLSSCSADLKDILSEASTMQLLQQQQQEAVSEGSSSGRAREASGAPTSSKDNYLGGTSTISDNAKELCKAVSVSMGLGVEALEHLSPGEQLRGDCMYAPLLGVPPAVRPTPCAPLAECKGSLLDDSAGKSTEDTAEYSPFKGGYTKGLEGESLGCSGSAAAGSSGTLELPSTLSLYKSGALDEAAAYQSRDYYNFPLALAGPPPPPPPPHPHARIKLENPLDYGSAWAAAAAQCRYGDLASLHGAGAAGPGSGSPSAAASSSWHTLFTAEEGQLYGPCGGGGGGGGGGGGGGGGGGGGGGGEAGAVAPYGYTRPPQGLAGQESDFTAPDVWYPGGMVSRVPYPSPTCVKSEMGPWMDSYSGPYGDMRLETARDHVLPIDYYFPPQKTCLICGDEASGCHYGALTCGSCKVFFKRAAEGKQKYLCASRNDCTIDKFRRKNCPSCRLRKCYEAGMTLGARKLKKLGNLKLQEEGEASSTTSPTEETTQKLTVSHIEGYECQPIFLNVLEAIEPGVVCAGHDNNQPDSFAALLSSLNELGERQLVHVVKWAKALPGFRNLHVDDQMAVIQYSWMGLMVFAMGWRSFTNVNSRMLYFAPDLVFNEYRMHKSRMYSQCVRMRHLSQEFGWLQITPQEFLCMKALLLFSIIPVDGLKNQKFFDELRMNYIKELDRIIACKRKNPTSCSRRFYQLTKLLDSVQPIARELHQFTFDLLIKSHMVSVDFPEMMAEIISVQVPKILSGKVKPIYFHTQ
Procedure, shortened: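 Reporter-gene luminescence from MDA-kb2 cells exposed 16hr at 37C (0% CO2) to 15-point compound titrations with 3.0uM final nilutamide as AR antagonist.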

Measured: Potency

CN1C(C)(C)CC(O)CC1(C)C
not listed: [18] | [19] | [20]
inactive: all other assays above

CCCCN(CCC(=O)OCC)C(C)=O
not listed: [9] | [11] | [15] | [20]
inactive: all other assays above

CCOC(=O)OC(C)OC1=C(C(=O)Nc2ccccn2)N(C)S(=O)(=O)c2ccccc21 (stereo unspecified)
not listed: [12] | [13] | [20]
inactive: all other assays above

CCOc1c(N2CCOCC2)cnn(C)c1=O
not listed: [11]
inactive: all other assays above

NC(=O)Cc1cccc2ccccc12
not listed: [6] | [20]
inactive: all other assays above

CCNS(=O)(=O)c1ccc(C)cc1
not listed: [7] | [8] | [11] | [20]
inactive: all other assays above

O=CN(CCO)CCO
not listed: [6] | [20]
inactive: all other assays above
